Earlier results on 22 compounds are cited in PubChem BioAssay AID977611.

Screen size: about 3,900 compounds; about 3,900 (100%) were called active. Cut-off not given; nearly all actives show Kd up to about 4200 µM. The set was probably picked from earlier hits. The list shows a part of the results. Numbered stars: 1 amine (or outer) side, 2 acyl side, 3 side chain; on linkers, the order of the positions; unused ones are H or OH. *1 amine or outer side, *2 acyl side, *3 side chain or, on linkers, in order; H or OH if unused. Where a SMILES comes first, the peptide text is derived from it. Non-standard residues stand in square brackets, D forms with d. Square brackets hold non-standard residues; d marks the D form. Residues, ends and D or L forms follow the SMILES beside them. Peptide text beside a SMILES is read from it. [ ]: non-standard residue; d: D form. X3 = CCCCCC[C@](C)(N[C@@H](O)CN)[C@H](O)N([C@@H](CC(C)C)C(=O)[*:2])[*:1]; X1 = CCCC[C@@](C)(N[*:1])C(=O)[*:2]; Thr(P(OH)3+) = C[C@@H](O[P+](O)(O)O)[C@H](N)C(=O)O; Orn(CH(NH2)2) = NC(N)NCCC[C@H](N)C(=O)O; X4 = CCCCCC[C@](C)(N[*:1])C(=O)[*:2]; X2 = CCCC[C@](C)(N[*:1])C(=O)[*:2]

A short description of the series: PubChem AID 977611. The following applies: PDB protein-ligand complexes, literature Kd.

Turning to `CC(=O)n1ccc2nc3ccc(Cl)cc3c-2c1`, under “protein: Bromodomain adjacent to zinc finger domain protein 2B BAZ2B Bromodomain, PDB entry 4nra”, the Kd – broadly, the concentration at which binding is half-saturated – was 65 µM (active).

Regarding `c1ccc(-c2nsc(N3CCCNCC3)n2)cc1`, the Kd (protein: INTEGRASE, PDB entry 4ah9) is 3500 µM (active). For `Cc1ccc(C(=O)N(CCCN)[C@@H](C2=C(Cc3ccccc3)C(O)c3ccc(Cl)cc3O2)C(C)C)cc1` (stereo partly drawn), the Kd (protein: KINESIN-LIKE PROTEIN KIF11, PDB entry 4bxn) is 0.01 µM (active). `O[C@@H](CC1c2ccccc2Sc2ccccc21)CN1CCCC1`: the Kd (protein: Renin, PDB entry 4gj8) is 500 µM (active). For the compound `Cc1ncc2c(n1)N(C)C(=O)C(=N)C2`, for the setting “protein: Caspase-6, PDB entry 4n5d”, the dissociation constant Kd was 607 µM (active). In the case of `CC[C@H](C)[C@H](NC(=O)[C@H](CC(C)C)NC(=O)[C@H](Cc1c[nH]cn1)NC(=O)[C@H](CC(=O)O)NC(=O)[C@H](CC(=O)O)NC(=O)[C@H](CCC(=O)O)NC(=O)[C@H](CC(=O)O)NC(=O)[C@@H](NC(=O)[C@H](CC(=O)O)NC(=O)[C@@H](N)CCC(=O)O)[C@@H](C)O[P+](O)(O)O)C(=O)N[C@@H](Cc1ccc(O)cc1)C(=O)N[C@@H](CC(C)C)C(=O)N[C@@H](CCC(=O)O)C(=O)N[C@@H](CCC(=O)O)C(=O)N[C@H](C(=O)N[C@@H](CC(C)C)C(=O)N[C@H](C(=O)N[C@@H](CCCNC(N)N)C(=O)N[C@H](C(=O)O)C(C)C)C(C)C)[C@@H](C)CC` (H-ED[Thr(P(OH)3+)]DEDDHLIYLEEILV[Orn(CH(NH2)2)]V-OH), the Kd (protein: C-terminal domain of human RAP74, PDB entry 2k7l) is 0.7 µM (active). Regarding `CC[C@H](C)[C@H](NC(=O)CNC(=O)[C@H](CCC(=O)O)NC(=O)CNC(=O)[C@H](CCC(=O)O)NC(=O)[C@H](CCC(=O)O)NC(=O)[C@H](CC(C)C)NC(=O)CNC(=O)[C@H](Cc1ccccc1)NC(=O)[C@H](Cc1c[nH]cn1)NC(=O)[C@H](Cc1ccc(O)cc1)NC(=O)[C@H](CC(=O)O)NC(=O)[C@@H](N)CC(C)C)C(=O)N[C@@H](CCCNC(N)N)C(=O)N[C@@H](CC(=O)O)C(=O)N[C@@H](CC(C)C)C(=O)N[C@@H](Cc1ccccc1)C(=O)N[C@H](C)CC(=O)O`, the Kd (protein: The human retinoblastoma tumor suppressor protein (pRb), PDB entry 1o9k) was 0.34 µM (active). `CC1CCN(c2cc(-c3ccc(C(F)(F)F)cc3)nc(N)n2)CC1`: the Kd (protein: Acetylcholine-binding protein AChBP, PDB entry 4qac) is 0.0004 µM (active). For `Nc1nc(-c2ccc(C(F)(F)F)cc2)cc(N2CCOCC2)n1`, the Kd (protein: Acetylcholine-binding protein AChBP, PDB entry 4qab) was 0.0002 µM (active). On to `CCCCCC[C@](C)(NC(=O)[C@H](CC(=O)O)NC(=O)[C@H](CC(C)C)N[C@@H](O)[C@](C)(CCCCCC)N[C@@H](O)CN)C(=O)N[C@@H](CC(C)C)C(=O)N[C@@H](CC(=O)O)C(=O)N[C@@H](CC(C)C)C(=O)N[C@@H](C)C(=O)N[C@@H](CO)C(=O)O` (H-[X3]D[X4]LDLAS-OH), for which the Kd (protein: 14-3-3 protein zeta/delta, PDB entry 4n84) was 0.51 µM (active). Regarding `CCCC[C@@](C)(NC(=O)CNC(=O)[C@@H](N)CCC(N)=O)C(=O)N[C@@H](CC(C)C)C(=O)N[C@@H](CC(=O)O)C(=O)N[C@@](C)(CCCC)C(=O)N[C@@H](CC(C)C)C(=O)N[C@@H](CC(=O)O)C(=O)N[C@@H](CC(C)C)C(=O)N[C@@H](C)C(=O)N[C@@H](CO)C(=O)O` (H-QG[X1]LD[X2]LDLAS-OH), the Kd (protein: 14-3-3 protein zeta/delta, PDB entry 4n7y) is 0.55 µM (active).

Take `c1ccc([C@@H]2Nc3ccccc3-c3nc4ccccc4n32)nc1`: where the note is “protein: Retinal rod rhodopsin-sensitive cGMP 3',5'-cyclic phosphodiesterase subunit delta, PDB entry 4jv8”, the Kd is 1.42 µM (active).

`Cc1cc2nc3c(=O)[nH]c(=O)nc-3n(C[C@H](O)[C@H](O)[C@H](O)CO)c2cc1C`: where the note is “protein: putative protease fromBacteroides thetaiotaomicron (ppBat), PDB entry 4d1y”, the Kd is 0.074 µM (active).

In the case of `O=C1N[C@@H](c2cccnc2)c2c(-c3ccccc3)n[nH]c21`, where the note is “protein: Gag protein, PDB entry 4j93”, the Kd was 20 µM (active). As to `O=C(O)CCc1ccc2c(c1)OCO2`, the Kd reads like this: (protein: INTEGRASE, PDB entry 4ahr) 6500 µM (active); (protein: Pantothenate synthetase (T2A, E77G mutation), PDB entry 4ef6) 1200 µM (active).

Turning to `O=C(O)c1ccc2c(c1)OCO2`, for the setting “protein: Pantothenate synthetase (T2A, E77G mutation), PDB entry 4ddk”, the Kd was 5100 µM (active). With `O=C1NC(=[N+]2CCCC2)Cc2ccccc21`, for the setting “protein: Caspase-6, PDB entry 4n7m”, the Kd was 3.4 µM (active). As for `O=C(Nc1ccc(OC(F)(F)F)cc1)N(Cc1cccc(-c2nccs2)c1)C1CC1`, the Kd (protein: High affinity nerve growth factor receptor TrkA, PDB entry 4pmp) is 0.4 µM (active). Regarding `CCc1c(C(=O)Nc2cc(S(=O)(=O)N(CC)CC)ccc2O)[nH]c(C)c1C(C)=O`, the Kd (protein: Bromodomain-containing protein 4, BRD4(1), PDB entry 4lyw) was 237 µM (active). On to `CCc1c(C(=O)NC)[nH]c(C)c1C(C)=O`, for which, where the note is “protein: Bromodomain-containing protein 4, BRD4(1), PDB entry 4lzs”, the Kd was 16 µM (active). In the case of `CC[C@H](C)[C@H](NC(=O)[C@H](C)NC(=O)[C@@H]1CCCN1C(=O)[C@@H](NC(=O)[C@@H](N)CC(=O)O)[C@@H](C)CC)C(=O)N[C@@H](Cc1ccc(O)cc1)C(=O)N[C@@H](CCCNC(N)N)C(=O)N[C@@H](Cc1ccc(O)cc1)C(=O)NCC(=O)N[C@@H](CC(C)C)C(=O)N[C@@H](CCC(=O)O)C(=O)NCC(=O)N[C@@H](CC(C)C)C(=O)N[C@@H](CC(C)C)C(=O)O` (H-DIPAIY[Orn(CH(NH2)2)]YGLEGLL-OH), the Kd (protein: CELL DIVISION PROTEIN FTSA, PUTATIVE, PDB entry 4a2a) is 45 µM (active). Regarding `CC[C@H](C)[C@H](NC(=O)[C@H](CCC(=O)O)NC(=O)[C@@H](NC(=O)[C@H](CC(=O)O)NC(=O)CNC(=O)[C@H](Cc1ccc(O[P+](O)(O)O)cc1)NC(=O)[C@H](CC(=O)O)NC(=O)[C@H](CCC(=O)O)NC(=O)[C@@H]1CCCN1C(=O)[C@H](Cc1ccc(O)cc1)NC(=O)[C@@H]1CCCN1C(=O)[C@H](CC(N)=O)NC(=O)[C@@H](N)Cc1ccc(O)cc1)[C@@H](C)CC)C(=O)NCC(=O)O` (H-YNPYPED[X1]GDIEIG-OH), the Kd (protein: insulin receptor subunit beta, PDB entry 3bu6) was 1.3 µM (active).
